Assay results: PubChem BioAssay AID1159580 (chemical genetic matrix, 2015)
Where “and” joins values, the source holds several entries; their conditions need not be identical. Equal entries are not always repeated. Hit rate of the full screen: of about 5,500 compounds, about 2,000 (36%) were called active. Not shown: some 18% with an inconclusive outcome. Rule as the data show it: active = normalized growth mostly below about 0.91 (no sharp cut-off); inconclusive = no clear call, values can overlap the other calls; inactive = mostly above about 0.92. The list shows a part of the results.

Test: chemical genetic growth profiling, strain panel (AID 1159580);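 also: tested at 20 µM; growth read once vehicle control cultures reached saturation at 30 °C; 1 = growth at the plate median or of vehicle wells; lower values mean less growth of the strain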
Details: S. cerevisiae deletion strains, growth OD

Measured: normalized growth

O=C(O)c1ccccc1O
inactive: locus YAL013W, strain DEP1, stronger effect = lower value 1.01 | locus YAL021C, strain ccr4, stronger effect = lower value 0.985 | locus YAL026C, strain drs2, stronger effect = lower value 0.984 | locus YAL030W, strain snc1, stronger effect = lower value 0.992 | locus YBL061C, strain skt5, stronger effect = lower value 0.979 | locus YBR009C, strain hhf1, stronger effect = lower value 0.996 | locus YBR021W, strain FUR4, stronger effect = lower value 0.994 | locus YBR023C, strain chs3, stronger effect = lower value 0.995 | locus YBR171W, strain sec66, stronger effect = lower value 0.996 | locus YBR229C, strain ROT2, stronger effect = lower value 1 | locus YBR231C, strain swc5, stronger effect = lower value 0.975 | locus YBR279W, strain paf1, stronger effect = lower value 0.979 | locus YCL011C, strain gbp2, stronger effect = lower value 0.983 | locus YCL016C, strain dcc1, stronger effect = lower value 1.01 | locus YCL029C, strain bik1, stronger effect = lower value 1.01 | locus YCL069W, strain vba3, stronger effect = lower value 0.994 | locus YCR088W, strain abp1, stronger effect = lower value 0.981 | locus YDL005C, strain med2, stronger effect = lower value 0.973 | locus YDL035C, strain GPR1, stronger effect = lower value 1.01 | locus YDL040C, strain nat1, stronger effect = lower value 0.969 | locus YDL074C, strain BRE1, stronger effect = lower value 1.03 | locus YDL101C, strain DUN1, stronger effect = lower value 1.01 | locus YDL134C, strain PPH21, stronger effect = lower value 1.01 | locus YDL185W, strain tfp1, stronger effect = lower value 0.992 | locus YDL192W, strain arf1, stronger effect = lower value 1.01 | locus YDR001C, strain nth1, stronger effect = lower value 0.955 | locus YDR069C, strain doa4, stronger effect = lower value 0.975 | locus YDR101C, strain arx1, stronger effect = lower value 1.01 | locus YDR137W, strain rgp1, stronger effect = lower value 0.997 | locus YDR159W, strain sac3, stronger effect = lower value 0.976 | locus YDR162C, strain NBP2, stronger effect = lower value 1.01 | locus YDR195W, strain ref2 0.904 | locus YDR297W, strain sur2, stronger effect = lower value 0.984 | locus YDR318W, strain mcm21, stronger effect = lower value 1.03 | locus YDR334W, strain swr1, stronger effect = lower value 0.916 | locus YDR335W, strain msn5, stronger effect = lower value 0.959 | locus YDR388W, stronger effect = lower value 1.01 | locus YDR392W, strain spt3, stronger effect = lower value 1.02 | locus YDR502C, strain sam2, stronger effect = lower value 1.01 | locus YEL003W, strain gim4, stronger effect = lower value 0.973 | locus YEL037C, strain rad23, stronger effect = lower value 0.986 | locus YEL061C, strain CIN8 (second series), stronger effect = lower value 0.959 | locus YEL061C, strain CIN8, stronger effect = lower value 1 | locus YER015W, strain faa2, stronger effect = lower value 0.968 | locus YER016W, strain bim1, stronger effect = lower value 0.978 | locus YER110C, stronger effect = lower value 1.01 | locus YER111C, strain swi4, stronger effect = lower value 0.97 | locus YER155C, strain BEM2 (second series), stronger effect = lower value 0.967 | locus YER155C, strain BEM2, stronger effect = lower value 0.992 | locus YER167W, strain BCK2, stronger effect = lower value 1 | locus YFR010W, strain ubp6, stronger effect = lower value 0.978 | locus YGL078C, strain dbp3, stronger effect = lower value 0.998 | locus YGL086W, strain mad1, stronger effect = lower value 1 | locus YGL167C, strain pmr1, stronger effect = lower value 0.968 | locus YGL173C, strain kem1, stronger effect = lower value 0.995 | locus YGL227W, strain vid30, stronger effect = lower value 0.971 | locus YGL240W, strain doc1, stronger effect = lower value 0.983 | locus YGL248W, strain PDE1, stronger effect = lower value 1 | locus YGL253W, strain hxk2, stronger effect = lower value 0.973 | locus YGR078C, strain PAC10, stronger effect = lower value 1 | locus YGR135W, strain pre9, stronger effect = lower value 1.03 | locus YGR252W, strain gcn5, stronger effect = lower value 1.01 | locus YHR013C, strain ard1, stronger effect = lower value 1.01 | locus YHR027C, strain rpn1, stronger effect = lower value 0.984 | locus YHR030C, strain SLT2, stronger effect = lower value 1.01 | locus YHR079C, strain IRE1 (second series), stronger effect = lower value 1.02 | locus YHR079C, strain IRE1, stronger effect = lower value 1.06 | locus YHR094C, strain hxt1, stronger effect = lower value 0.997 | locus YHR129C, strain ARP1, stronger effect = lower value 0.998 | locus YHR142W, strain chs7, stronger effect = lower value 0.997 | locus YHR200W, strain rpn10, stronger effect = lower value 1.01 | locus YIL066C, strain RNR3, stronger effect = lower value 1 | locus YIL073C, strain SPO22, stronger effect = lower value 1.05 | locus YIL125W, strain kgd1, stronger effect = lower value 0.994 | locus YIR030C, strain dcg1, stronger effect = lower value 1 | locus YJL092W, strain hpr5, stronger effect = lower value 0.996 | locus YJL095W, strain BCK1 (second series), stronger effect = lower value 0.978 | locus YJL095W, strain BCK1, stronger effect = lower value 1.01 and 0.995 | locus YJL115W, strain asf1, stronger effect = lower value 0.951 | locus YJL129C, strain trk1, stronger effect = lower value 0.956 | locus YJL134W, strain LCB3, stronger effect = lower value 1 | locus YJL154C, strain vps35, stronger effect = lower value 0.961 | locus YJL164C, strain tpk1, stronger effect = lower value 0.993 | locus YJL166W, strain qcr8, stronger effect = lower value 0.994 | locus YJL168C, strain set2, stronger effect = lower value 1.01 | locus YJL187C, strain SWE1 (second series), stronger effect = lower value 1 | locus YJR043C, strain POL32, stronger effect = lower value 0.979
